Tests used:
Assay in all cases: log2 ratio of Biotin-Ahx-Ub-VS probe labelling (fragment/DMSO); higher = less target engagement (more negative = stronger competition), active = hit call of the paper (q ≤ 0.05, log2 ratio ≤ -1)
Conditions in all cases: compound concentration: 200 uM; treatment time: 3 h
OTUD6B = target: T1, OTUD6B (UniProt Q8N6M0)
T1 sequence (whole entry): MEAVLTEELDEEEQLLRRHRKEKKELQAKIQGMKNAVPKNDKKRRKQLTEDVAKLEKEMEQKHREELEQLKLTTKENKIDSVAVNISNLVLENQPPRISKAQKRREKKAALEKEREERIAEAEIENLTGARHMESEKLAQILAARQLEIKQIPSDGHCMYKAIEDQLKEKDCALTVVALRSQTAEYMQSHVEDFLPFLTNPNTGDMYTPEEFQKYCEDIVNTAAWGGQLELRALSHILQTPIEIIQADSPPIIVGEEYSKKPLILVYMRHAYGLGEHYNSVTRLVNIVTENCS
Summary of the method: (§1)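 Lysate from HEK293T cells, 495 µg per sample in Tris/CHAPS/IGEPAL buffer with protease inhibitors, was treated for 3 h in triplicate with fragment at 200 µM or vehicle. Biotin-Ahx-Ub-VS was next added at 0.5 µM final for 1 h. The labelled DUBs were enriched with NeutrAvidin, digested with LysC and trypsin, and run by diaPASEF LC-MS/MS, with values given as average log2 fragment/vehicle ratios by unpaired t-test on global-median-normalised Spectronaut quantities of proteins with ≥2 unique peptides.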

OTUD7B = target: T2, OTUD7B (UniProt Q6GQQ9)
T2 sequence (whole entry): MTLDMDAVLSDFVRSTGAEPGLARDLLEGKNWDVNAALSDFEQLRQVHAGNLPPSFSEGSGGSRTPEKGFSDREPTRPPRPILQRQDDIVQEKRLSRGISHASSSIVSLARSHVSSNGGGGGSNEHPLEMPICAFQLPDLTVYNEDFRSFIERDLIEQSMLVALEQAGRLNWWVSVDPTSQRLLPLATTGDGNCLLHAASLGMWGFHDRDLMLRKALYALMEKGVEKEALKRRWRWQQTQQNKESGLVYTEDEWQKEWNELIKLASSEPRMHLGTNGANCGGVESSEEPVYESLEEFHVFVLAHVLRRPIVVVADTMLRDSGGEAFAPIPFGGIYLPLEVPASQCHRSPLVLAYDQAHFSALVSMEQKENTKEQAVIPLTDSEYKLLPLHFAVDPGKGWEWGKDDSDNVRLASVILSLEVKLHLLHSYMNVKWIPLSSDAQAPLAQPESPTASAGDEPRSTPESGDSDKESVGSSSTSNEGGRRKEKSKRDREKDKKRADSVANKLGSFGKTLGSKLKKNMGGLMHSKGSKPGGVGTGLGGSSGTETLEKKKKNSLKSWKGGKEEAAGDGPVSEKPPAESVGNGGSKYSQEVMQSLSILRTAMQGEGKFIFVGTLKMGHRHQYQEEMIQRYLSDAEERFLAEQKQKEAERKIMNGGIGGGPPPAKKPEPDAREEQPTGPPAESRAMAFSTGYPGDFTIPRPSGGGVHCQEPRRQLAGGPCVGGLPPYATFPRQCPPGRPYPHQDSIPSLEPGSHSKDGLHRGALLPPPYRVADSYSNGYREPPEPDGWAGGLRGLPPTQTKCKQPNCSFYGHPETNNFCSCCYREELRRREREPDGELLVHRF
Summary of the method: as §1

PRPF8 = PRPF8 (UniProt Q6P2Q9)
Summary of the method: as §1

PSMD7 = target: T3, PSMD7 (UniProt P51665)
T3 sequence (whole entry): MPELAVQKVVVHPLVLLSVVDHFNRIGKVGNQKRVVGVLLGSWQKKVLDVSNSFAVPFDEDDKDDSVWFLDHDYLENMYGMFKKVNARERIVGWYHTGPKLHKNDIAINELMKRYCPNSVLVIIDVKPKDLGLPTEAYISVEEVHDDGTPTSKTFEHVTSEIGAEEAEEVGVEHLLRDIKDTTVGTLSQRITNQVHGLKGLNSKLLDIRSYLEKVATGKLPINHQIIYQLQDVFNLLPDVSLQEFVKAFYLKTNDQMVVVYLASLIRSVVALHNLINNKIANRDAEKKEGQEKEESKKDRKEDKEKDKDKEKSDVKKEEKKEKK
Summary of the method: as §1

UCHL1 = UCHL1 (UniProt P09936)
Summary of the method: as §1

UCHL3 = target: T4, UCHL3 (UniProt P15374)
T4 sequence (whole entry): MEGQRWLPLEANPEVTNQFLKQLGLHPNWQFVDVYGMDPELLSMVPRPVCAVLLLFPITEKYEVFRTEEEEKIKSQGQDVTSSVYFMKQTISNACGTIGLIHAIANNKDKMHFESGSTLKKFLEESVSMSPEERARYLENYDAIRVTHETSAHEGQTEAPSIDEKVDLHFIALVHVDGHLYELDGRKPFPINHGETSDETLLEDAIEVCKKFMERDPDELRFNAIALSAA
Summary of the method: as §1

UCHL5 = target: T5, UCHL5 (UniProt Q9Y5K5)
T5 sequence (whole entry): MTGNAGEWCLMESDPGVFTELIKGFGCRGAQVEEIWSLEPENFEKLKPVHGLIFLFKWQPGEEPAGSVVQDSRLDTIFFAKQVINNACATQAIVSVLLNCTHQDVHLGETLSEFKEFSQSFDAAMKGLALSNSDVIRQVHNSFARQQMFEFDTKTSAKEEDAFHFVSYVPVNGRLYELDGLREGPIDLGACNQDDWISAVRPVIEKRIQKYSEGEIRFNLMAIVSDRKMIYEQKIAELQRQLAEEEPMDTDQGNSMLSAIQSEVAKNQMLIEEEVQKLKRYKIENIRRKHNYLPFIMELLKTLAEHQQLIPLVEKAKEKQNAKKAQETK
Summary of the method: as §1

USP10 = USP10 (UniProt Q14694)
Summary of the method: as §1

USP15 = target: T6, USP15 (UniProt Q9Y4E8)
T6 sequence (whole entry): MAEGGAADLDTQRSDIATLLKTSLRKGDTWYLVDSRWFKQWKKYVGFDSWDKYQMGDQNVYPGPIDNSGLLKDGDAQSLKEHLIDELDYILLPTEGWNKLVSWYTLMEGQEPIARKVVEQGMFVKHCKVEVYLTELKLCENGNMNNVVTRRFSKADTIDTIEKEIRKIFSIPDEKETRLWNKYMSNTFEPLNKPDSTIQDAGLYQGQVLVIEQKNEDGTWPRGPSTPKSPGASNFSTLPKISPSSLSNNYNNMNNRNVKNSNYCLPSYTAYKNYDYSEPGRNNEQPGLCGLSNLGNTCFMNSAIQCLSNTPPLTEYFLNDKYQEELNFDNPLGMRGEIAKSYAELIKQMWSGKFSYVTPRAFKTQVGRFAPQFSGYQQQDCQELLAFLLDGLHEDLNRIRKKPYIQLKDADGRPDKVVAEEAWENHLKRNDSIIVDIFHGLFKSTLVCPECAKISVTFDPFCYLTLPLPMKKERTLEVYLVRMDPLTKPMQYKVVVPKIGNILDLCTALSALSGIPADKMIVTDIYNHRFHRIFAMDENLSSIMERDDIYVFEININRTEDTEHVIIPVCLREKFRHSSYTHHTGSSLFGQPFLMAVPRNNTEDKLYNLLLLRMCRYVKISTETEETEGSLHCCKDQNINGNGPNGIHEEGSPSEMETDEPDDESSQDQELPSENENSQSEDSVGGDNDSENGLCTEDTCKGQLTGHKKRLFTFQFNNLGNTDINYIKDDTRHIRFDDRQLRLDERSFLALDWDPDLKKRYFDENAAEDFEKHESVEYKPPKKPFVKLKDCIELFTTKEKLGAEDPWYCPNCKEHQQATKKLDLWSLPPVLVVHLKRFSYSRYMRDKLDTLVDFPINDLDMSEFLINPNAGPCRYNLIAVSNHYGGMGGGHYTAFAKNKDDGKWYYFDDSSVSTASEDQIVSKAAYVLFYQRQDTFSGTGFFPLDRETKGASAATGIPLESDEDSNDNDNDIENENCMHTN
Summary of the method: as §1

USP16 = USP16 (UniProt Q9Y5T5)
Summary of the method: as §1

Measured: log2 ratio of Biotin-Ahx-Ub-VS probe labelling

Chain of UCHL1 (P09936 whole entry, looked up): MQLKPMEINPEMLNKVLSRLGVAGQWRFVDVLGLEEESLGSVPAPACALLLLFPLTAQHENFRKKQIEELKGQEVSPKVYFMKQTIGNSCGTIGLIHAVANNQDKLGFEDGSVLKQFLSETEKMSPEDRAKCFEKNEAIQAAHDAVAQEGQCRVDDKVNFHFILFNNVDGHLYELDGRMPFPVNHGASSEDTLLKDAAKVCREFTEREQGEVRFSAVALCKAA
Chain of USP16 (Q9Y5T5 whole entry, looked up): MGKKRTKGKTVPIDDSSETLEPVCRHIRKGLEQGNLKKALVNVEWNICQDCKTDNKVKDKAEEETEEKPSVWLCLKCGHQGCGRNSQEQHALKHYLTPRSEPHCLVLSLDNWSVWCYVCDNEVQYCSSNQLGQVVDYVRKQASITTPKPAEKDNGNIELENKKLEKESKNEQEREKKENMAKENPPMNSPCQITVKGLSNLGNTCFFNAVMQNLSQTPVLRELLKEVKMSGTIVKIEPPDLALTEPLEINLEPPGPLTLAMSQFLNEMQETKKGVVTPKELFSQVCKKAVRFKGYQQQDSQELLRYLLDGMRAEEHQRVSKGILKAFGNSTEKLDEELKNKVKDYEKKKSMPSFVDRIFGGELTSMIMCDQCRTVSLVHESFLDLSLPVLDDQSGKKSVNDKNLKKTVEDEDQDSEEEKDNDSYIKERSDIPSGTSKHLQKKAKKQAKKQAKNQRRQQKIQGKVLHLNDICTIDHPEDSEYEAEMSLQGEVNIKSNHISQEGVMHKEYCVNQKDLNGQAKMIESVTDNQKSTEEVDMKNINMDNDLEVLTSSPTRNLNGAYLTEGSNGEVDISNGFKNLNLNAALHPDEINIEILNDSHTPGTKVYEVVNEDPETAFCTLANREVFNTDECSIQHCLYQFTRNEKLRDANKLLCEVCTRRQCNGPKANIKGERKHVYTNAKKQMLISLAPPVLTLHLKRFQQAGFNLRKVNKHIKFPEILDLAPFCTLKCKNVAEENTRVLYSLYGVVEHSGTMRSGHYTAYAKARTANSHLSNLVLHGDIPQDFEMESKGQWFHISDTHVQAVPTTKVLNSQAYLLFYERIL
Chain of USP10 (Q14694 whole entry): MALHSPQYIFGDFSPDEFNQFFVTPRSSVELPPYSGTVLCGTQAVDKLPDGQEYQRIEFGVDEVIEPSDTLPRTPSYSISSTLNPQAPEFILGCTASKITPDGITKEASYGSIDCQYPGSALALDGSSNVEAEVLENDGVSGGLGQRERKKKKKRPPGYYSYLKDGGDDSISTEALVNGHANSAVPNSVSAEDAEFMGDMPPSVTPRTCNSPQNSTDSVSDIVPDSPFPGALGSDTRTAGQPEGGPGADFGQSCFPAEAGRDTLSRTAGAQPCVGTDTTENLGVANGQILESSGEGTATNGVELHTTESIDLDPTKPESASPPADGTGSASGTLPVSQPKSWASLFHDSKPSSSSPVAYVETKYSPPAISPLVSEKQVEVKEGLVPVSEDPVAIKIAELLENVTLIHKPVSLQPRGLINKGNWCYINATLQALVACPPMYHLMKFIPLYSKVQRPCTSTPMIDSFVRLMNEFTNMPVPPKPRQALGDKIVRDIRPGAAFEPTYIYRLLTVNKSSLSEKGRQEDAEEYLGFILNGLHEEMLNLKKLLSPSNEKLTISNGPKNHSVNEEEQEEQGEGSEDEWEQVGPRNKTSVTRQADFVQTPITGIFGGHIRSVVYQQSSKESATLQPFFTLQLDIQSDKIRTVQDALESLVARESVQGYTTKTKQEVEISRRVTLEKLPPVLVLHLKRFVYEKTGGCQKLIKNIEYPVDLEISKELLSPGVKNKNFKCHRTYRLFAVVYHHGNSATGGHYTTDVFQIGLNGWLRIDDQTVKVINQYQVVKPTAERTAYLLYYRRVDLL

CS(=O)(=O)c1ccc(NC(=O)CCl)cc1
active: UCHL1 -1.26
inactive: OTUD6B -0.109 | OTUD7B -0.594 | PRPF8 -0.257 | PSMD7 0.0407 | UCHL3 0.206 | UCHL5 -0.282 | USP10 -0.104 | USP15 -0.136 | USP16 -0.145

Source: the supplement of paper PMC11732987, “Enantioselective OTUD7B fragment discovery through chemoproteomics screening and high-throughput optimisation” (Communications Chemistry, 2025)
